How the values were obtained:
Test in all cases: log2 ratio of Biotin-Ahx-Ub-VS probe labelling (fragment/DMSO); higher = less target engagement (more negative = stronger competition), active = hit call of the paper (q ≤ 0.05, log2 ratio ≤ -1)
Settings in all cases: compound concentration: 200 uM; treatment time: 3 h
USP42 = target: T1, USP42 (UniProt Q9H9J4)
T1 sequence (whole entry): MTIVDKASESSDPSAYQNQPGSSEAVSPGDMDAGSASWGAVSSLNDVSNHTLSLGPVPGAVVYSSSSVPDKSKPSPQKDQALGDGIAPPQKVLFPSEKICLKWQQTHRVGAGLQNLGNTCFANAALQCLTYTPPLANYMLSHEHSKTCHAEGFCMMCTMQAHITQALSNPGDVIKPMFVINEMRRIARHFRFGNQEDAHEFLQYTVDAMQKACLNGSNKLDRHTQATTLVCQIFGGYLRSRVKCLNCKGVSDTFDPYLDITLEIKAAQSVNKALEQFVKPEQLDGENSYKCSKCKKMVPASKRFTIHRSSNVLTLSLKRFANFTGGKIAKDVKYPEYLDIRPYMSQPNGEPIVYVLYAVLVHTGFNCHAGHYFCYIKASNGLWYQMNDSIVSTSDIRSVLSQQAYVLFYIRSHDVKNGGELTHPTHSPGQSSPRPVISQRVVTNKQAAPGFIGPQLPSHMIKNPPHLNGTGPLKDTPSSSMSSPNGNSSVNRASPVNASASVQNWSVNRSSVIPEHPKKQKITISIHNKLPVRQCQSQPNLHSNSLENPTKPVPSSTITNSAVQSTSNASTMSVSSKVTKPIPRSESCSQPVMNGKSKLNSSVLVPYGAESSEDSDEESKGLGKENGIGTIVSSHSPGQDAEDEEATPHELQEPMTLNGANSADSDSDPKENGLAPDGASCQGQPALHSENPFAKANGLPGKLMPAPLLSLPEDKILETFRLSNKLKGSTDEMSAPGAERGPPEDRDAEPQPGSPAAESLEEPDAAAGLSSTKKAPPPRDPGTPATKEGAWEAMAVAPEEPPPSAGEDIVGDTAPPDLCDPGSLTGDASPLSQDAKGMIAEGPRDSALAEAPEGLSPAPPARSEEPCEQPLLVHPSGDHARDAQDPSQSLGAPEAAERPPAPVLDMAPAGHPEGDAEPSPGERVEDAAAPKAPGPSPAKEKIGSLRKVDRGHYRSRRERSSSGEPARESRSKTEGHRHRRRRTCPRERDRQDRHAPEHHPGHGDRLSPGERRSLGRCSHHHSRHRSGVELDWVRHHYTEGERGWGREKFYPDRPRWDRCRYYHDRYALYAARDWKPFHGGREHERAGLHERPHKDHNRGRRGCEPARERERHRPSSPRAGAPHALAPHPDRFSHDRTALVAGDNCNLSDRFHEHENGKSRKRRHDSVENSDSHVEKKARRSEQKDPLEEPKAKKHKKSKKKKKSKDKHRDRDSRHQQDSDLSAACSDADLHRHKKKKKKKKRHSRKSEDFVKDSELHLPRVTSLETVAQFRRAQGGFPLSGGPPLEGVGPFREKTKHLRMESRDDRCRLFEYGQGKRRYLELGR
Method in brief: (§1)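 HEK293T lysate (495 µg per sample, in Tris/CHAPS/IGEPAL buffer with protease inhibitors) was treated in triplicate with fragment at 200 µM or with DMSO for 3 h. It was then treated with Biotin-Ahx-Ub-VS (0.5 µM final) for 1 h. Labelled DUBs were NeutrAvidin-enriched, digested with LysC and trypsin, and run by diaPASEF LC-MS/MS. Spectronaut label-free quantities were global-median-normalised. Values are average log2 ratios fragment/DMSO by unpaired t-test, using proteins with ≥2 unique peptides.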

USP46 = USP46 (UniProt P62068)
Method in brief: as §1

USP47 = target: T2, USP47 (UniProt Q96K76)
T2 sequence (whole entry): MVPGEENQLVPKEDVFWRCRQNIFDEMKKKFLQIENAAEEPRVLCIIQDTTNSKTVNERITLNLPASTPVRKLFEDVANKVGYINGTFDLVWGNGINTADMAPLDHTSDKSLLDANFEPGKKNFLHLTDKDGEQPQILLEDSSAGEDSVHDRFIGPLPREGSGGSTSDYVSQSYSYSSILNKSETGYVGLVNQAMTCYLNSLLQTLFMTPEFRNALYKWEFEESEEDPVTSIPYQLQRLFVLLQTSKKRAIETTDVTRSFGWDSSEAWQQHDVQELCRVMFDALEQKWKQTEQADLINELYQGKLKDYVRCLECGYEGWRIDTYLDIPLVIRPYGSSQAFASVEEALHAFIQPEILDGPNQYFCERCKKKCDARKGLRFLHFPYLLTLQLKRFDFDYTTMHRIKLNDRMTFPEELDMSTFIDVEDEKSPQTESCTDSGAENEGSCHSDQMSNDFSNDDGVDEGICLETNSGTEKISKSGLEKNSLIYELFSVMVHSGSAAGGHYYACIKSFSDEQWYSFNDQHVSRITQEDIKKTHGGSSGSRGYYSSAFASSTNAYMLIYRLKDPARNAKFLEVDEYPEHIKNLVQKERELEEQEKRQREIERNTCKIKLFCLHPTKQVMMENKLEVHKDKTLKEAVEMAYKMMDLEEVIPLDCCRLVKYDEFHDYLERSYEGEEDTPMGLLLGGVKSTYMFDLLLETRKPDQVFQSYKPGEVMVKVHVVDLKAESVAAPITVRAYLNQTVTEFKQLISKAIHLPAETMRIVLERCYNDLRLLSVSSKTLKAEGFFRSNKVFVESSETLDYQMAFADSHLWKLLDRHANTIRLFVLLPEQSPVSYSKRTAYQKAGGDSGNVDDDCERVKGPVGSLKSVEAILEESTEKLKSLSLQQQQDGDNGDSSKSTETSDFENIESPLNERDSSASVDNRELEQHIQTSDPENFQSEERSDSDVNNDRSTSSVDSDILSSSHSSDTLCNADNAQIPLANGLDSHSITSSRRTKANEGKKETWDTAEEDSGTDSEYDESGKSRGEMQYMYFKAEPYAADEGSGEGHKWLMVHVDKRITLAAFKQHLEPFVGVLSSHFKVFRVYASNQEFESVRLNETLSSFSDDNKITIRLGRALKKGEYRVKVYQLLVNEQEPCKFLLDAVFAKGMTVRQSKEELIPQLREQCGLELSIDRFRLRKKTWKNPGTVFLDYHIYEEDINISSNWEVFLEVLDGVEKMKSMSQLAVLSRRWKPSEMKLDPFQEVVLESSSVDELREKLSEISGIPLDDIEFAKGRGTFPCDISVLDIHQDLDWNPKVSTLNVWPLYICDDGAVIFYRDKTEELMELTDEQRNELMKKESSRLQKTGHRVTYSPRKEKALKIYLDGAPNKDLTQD
Method in brief: as §1

USP48 = target: T3, USP48 (UniProt Q86UV5)
T3 sequence (whole entry): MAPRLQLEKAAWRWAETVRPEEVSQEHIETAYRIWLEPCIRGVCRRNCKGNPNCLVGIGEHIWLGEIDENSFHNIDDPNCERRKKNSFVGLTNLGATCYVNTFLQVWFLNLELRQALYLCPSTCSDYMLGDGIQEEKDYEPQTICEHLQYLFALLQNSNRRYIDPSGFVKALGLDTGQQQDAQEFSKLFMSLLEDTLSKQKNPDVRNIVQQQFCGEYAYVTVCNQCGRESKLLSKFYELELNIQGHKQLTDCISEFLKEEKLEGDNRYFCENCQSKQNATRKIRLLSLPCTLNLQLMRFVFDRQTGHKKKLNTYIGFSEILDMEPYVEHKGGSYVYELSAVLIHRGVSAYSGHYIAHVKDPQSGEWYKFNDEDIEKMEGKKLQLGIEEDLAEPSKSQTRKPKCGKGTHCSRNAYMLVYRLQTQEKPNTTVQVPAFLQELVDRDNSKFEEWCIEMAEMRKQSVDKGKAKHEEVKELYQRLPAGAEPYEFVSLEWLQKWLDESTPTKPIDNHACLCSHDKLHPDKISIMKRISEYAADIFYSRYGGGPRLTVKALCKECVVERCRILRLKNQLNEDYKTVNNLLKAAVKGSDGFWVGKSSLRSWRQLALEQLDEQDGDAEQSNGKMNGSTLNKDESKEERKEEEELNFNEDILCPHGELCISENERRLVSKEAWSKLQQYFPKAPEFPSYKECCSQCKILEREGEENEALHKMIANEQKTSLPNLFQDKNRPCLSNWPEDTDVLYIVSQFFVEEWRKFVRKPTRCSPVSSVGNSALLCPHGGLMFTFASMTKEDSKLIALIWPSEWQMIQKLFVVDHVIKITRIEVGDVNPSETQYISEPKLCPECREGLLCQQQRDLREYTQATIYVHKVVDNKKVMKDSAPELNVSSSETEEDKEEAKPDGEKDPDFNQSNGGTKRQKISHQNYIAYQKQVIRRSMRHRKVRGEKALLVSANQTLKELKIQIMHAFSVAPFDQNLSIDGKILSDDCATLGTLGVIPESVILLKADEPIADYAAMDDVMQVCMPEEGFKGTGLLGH
Method in brief: as §1

USP5 = target: T4, USP5 (UniProt P45974)
T4 sequence (whole entry): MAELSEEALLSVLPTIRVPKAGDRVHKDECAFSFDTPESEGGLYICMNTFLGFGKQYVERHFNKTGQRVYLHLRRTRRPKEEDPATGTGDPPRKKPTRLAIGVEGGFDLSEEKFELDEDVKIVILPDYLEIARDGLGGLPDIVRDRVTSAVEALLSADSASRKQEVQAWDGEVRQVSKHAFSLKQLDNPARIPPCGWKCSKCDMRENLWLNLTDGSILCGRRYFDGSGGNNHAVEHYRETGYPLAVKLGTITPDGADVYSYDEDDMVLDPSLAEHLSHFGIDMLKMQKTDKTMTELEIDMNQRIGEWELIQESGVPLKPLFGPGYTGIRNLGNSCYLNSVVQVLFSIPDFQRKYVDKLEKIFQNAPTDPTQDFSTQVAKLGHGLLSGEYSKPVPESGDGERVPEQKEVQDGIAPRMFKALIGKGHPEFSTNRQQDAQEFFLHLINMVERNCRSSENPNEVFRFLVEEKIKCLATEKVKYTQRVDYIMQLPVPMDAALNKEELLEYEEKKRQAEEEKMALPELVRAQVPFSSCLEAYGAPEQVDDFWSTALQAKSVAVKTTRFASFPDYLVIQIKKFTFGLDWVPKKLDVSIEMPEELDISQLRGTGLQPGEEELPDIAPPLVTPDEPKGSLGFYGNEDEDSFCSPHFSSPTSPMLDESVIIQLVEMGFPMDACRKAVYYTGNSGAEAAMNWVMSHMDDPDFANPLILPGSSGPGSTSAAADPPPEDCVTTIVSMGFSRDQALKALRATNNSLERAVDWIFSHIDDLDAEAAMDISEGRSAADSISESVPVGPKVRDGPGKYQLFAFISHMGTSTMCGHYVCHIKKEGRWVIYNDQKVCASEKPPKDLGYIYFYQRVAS
Method in brief: as §1

USP54 = USP54 (UniProt Q70EL1)
Method in brief: as §1

USP7 = USP7 (UniProt Q93009)
Method in brief: as §1

USP8 = target: T5, USP8 (UniProt P40818)
T5 sequence (whole entry): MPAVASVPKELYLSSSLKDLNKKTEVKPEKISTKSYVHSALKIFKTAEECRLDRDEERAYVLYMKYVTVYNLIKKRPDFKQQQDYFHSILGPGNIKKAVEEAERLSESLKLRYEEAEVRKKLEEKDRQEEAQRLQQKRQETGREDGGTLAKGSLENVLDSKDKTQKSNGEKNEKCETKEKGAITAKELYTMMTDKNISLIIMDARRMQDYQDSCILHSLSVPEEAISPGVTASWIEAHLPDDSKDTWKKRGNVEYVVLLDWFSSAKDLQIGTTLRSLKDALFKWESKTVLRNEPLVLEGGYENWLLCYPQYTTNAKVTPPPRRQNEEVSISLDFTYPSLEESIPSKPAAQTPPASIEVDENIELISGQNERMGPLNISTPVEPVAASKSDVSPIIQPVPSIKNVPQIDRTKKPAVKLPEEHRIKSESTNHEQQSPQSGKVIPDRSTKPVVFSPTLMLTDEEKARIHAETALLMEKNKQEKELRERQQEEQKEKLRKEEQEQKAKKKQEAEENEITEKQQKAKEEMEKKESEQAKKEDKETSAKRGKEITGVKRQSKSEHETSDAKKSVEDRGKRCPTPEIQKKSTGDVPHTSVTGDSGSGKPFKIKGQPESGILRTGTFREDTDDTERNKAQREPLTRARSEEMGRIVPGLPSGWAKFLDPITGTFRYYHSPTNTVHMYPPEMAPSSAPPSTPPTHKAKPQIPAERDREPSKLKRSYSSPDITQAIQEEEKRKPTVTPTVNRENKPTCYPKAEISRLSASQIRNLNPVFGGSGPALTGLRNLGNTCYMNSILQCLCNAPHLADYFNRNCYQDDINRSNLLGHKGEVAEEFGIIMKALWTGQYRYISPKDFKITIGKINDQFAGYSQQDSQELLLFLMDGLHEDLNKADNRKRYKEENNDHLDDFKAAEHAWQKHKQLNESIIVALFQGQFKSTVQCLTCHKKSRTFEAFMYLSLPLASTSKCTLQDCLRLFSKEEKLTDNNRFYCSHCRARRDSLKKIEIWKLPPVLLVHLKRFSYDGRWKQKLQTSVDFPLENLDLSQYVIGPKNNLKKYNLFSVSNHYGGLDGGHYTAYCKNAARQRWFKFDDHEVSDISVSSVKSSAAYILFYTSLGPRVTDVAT
Method in brief: as §1

Measured: log2 ratio of Biotin-Ahx-Ub-VS probe labelling

Chain of USP7 (Q93009 whole entry, looked up): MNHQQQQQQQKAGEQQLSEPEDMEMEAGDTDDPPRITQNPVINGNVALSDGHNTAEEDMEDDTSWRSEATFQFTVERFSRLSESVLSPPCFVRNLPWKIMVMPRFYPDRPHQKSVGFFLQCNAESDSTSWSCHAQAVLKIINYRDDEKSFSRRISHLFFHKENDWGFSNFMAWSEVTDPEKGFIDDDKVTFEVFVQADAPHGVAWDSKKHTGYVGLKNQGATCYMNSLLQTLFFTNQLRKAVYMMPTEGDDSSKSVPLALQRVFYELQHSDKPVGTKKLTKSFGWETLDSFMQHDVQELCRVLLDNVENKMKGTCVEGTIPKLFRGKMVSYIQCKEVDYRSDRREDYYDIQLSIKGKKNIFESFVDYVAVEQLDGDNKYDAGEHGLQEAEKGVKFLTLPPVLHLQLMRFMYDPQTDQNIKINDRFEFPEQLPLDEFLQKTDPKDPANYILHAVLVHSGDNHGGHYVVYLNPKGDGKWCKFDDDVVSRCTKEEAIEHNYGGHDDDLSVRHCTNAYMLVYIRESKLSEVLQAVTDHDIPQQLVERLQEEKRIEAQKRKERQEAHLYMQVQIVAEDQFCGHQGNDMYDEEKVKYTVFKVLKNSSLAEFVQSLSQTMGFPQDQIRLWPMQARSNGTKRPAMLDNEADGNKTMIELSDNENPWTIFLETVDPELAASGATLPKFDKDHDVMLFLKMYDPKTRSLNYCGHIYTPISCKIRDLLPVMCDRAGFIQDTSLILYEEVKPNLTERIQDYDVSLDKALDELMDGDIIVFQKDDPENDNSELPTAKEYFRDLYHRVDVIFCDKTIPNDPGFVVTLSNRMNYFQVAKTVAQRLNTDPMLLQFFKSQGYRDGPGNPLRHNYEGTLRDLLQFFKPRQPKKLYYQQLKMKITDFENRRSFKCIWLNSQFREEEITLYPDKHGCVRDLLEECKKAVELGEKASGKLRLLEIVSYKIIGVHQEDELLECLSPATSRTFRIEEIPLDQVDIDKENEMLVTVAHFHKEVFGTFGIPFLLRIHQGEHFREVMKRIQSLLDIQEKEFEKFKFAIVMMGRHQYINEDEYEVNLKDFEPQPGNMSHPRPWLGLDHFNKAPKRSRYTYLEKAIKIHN
Chain of USP46 (P62068 whole entry): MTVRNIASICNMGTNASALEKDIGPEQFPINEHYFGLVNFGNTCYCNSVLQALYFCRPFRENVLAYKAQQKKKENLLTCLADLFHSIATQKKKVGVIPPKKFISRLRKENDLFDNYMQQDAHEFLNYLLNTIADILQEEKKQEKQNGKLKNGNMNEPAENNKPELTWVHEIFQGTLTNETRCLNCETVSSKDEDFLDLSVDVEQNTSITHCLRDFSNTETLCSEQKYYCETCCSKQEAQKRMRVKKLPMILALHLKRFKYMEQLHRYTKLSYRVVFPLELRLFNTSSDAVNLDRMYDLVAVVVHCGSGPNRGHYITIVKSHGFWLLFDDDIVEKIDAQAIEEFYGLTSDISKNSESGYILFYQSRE
Chain of USP54 (Q70EL1 whole entry): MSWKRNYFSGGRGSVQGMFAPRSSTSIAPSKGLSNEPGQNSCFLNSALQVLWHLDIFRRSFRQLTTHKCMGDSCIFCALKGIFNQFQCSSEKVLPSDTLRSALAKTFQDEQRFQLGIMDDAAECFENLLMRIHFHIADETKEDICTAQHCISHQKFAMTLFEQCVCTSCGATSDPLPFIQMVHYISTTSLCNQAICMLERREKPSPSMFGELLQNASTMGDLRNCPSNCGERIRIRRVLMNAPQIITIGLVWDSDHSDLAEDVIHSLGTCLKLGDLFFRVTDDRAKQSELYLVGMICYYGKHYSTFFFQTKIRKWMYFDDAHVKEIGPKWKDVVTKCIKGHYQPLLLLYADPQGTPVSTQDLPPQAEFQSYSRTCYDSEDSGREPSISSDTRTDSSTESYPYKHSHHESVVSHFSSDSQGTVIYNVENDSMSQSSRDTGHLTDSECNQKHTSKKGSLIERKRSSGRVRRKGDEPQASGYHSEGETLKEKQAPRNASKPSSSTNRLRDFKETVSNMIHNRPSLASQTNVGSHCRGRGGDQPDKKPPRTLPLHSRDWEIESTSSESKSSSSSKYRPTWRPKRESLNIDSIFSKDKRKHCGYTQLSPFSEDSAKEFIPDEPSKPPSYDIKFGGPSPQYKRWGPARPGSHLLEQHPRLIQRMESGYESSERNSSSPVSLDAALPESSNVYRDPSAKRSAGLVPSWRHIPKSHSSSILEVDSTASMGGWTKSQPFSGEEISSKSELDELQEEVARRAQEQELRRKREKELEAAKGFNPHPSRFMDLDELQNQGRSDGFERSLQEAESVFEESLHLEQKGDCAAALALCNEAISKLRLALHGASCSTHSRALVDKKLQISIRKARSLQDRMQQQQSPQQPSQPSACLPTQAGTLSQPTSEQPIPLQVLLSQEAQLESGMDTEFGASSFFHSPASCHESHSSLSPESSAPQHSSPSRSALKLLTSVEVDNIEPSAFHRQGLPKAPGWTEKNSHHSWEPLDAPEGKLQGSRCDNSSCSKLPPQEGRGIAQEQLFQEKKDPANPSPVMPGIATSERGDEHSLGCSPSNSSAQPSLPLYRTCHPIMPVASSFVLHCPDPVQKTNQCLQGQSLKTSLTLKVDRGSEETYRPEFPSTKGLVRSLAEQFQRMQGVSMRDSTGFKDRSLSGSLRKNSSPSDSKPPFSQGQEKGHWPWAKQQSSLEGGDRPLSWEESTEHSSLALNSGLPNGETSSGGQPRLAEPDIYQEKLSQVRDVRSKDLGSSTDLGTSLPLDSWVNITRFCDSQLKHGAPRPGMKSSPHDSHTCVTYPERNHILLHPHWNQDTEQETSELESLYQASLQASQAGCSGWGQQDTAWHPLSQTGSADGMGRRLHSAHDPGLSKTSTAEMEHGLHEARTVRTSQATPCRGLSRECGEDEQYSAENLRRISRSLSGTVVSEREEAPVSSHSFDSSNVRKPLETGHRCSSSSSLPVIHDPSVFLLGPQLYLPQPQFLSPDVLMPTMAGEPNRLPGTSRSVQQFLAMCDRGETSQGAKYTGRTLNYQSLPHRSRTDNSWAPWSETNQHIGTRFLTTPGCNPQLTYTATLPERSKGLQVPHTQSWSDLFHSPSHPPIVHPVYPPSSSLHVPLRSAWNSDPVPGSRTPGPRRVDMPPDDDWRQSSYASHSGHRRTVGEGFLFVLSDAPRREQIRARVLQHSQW

C/C(=C\CNC(=O)CCl)c1cnn(C)c1.Cl
inactive: USP42 0.377 | USP46 -0.21 | USP47 -0.51 | USP48 -0.224 | USP5 -0.543 | USP54 -0.0188 | USP7 -0.224 | USP8 0.115
